Bioassay records as filed in PubChem BioAssay.
SKKanGAS inh: SKKanGAS growth inhibition; S. pyogenes SKKanGAS, kanamycin growth, BacTiter-Glo, 6 h; inhibition, % at 7.5 µM; 300,000 tested, 1.3% active; AID 1662;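 active = mean replicate score, as percent of positive control median, at least 50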;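 also: strain carries kanamycin resistance gene driven by streptokinase promoter and grows in 40 µg/ml kanamycin; loss of luminescence reflects streptokinase promoter inhibition or plain growth inhibition; 0% = median of DMSO wells and 100% = positive control at its reference dose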
V-ATPase pHluor: alters yeast V-ATPase proton transport | S. cerevisiae, pHLuorin cytosolic pH fluorescence | response, % at 10 µM | 350,000 tested, 0.37% active; in the data active = response mostly above about 7.3%, no sharp cut-off; inactive = mostly below about 5.4%; also: actives read high
TIM10 inh: TIM10 yeast growth inhibition | inhibition, % at 10 µM | 330,000 tested, 1.4% active | AID 463195 | S. cerevisiae TIM10 strain growth, BacTiter-Glo luminescence, 24 h;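 active = inhibition of 40% or more at the single tested concentration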;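 also: wild-type TIM10 isogenic control strain grown at permissive 25 °C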
tim23-1 inh: growth inhibitors of tim23-1 mutant yeast; S. cerevisiae tim23-1 growth, BacTiter-Glo luminescence, 24 h; 330,000 tested, 1.3% active; inhibition, % at 20 µM;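 active = growth inhibition of the mutant yeast at or above 50%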;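 also: temperature-sensitive mutant grown at 25 °C; plate controls were DMSO-treated mutant yeast for no effect and medium wells lacking yeast for full effect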
tim10-1 inh: tim10-1 yeast growth inhibition; S. cerevisiae tim10-1 ts strain growth, BacTiter-Glo, 24 h; AID 463190; 330,000 tested, 2.2% active; inhibition, % at 20 µM;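 active = inhibition of at least 40%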;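 also: mutant grown at 25 °C; 0% = DMSO wells with yeast and 100% = wells holding no yeast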
PfHsp90 set2: reduces growth (ATP signal) of yeast expressing P. falciparum Hsp90. inhibition, % at 9.4 µM. AID 504621. 310,000 tested, 0.32% active. S. cerevisiae expressing PfHsp90, BacTiter-Glo ATP, 48 h; yeast lacking PDR1 and PDR3 efflux regulators;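 active = every replicate shows inhibition above about 80%, whatever the replicate mean, limit read from the data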;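 also: 0% = DMSO neutral controls and 100% = 20 µM radicicol positive controls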
Active calls of the source: *; x = no result given. Most compounds without a hit are left out; they make up all but 4.6% or so of the library.

SMILES	SKKanGAS inh	V-ATPase pHluor	TIM10 inh	tim23-1 inh	tim10-1 inh	PfHsp90 set2
COc1ccc(NC(=O)COc2ccc3c(C)cc(=O)oc3c2)cc1S(=O)(=O)N1CCCCC1	23	1	-5	3	10	x
O=C(Cn1sc2ccccc2c1=O)NC12CC3CC(CC(C3)C1)C2	89*	-3	26	19	33	x
O=C(O)c1ccc2c(=O)n(-c3ccccc3)c(=S)[nH]c2c1	-4	2	-3	16	3	-17
COc1cc2nc(=S)n3[nH]c(CCn4nc(C)cc4C)nc3c2cc1OC	51*	-5	7	-1	13	-3
CCCCC(=O)Nc1ccc(C(=O)NNC(=S)NC(=O)c2cccs2)cc1	67*	-3	14	24	7	x
COc1ccc(C(=O)NNC(=S)NC(=O)C(C)(C)C)cc1	68*	0	-20	-43	-13	-9
CCOC(=O)C1CCN(C(=O)c2cc3c(ccc4ccccc43)o2)CC1	-8	4	-8	27	27	-4
CN(C)c1ccc(C(=O)N/N=C/c2cc(Br)cc(Br)c2O)cc1	35	-11	39	32	25	x
CC1(C)NC(=O)N(CCC(=O)Nc2cc(C(F)(F)F)ccc2Cl)C1=O	x	1	14	1	-8	x
Nc1ccccc1Sc1nc2ccccc2[nH]1	61*	2	13	18	17	-2
CCc1sc(C(=O)Nc2nc(-c3ccccn3)cs2)cc1C	x	2	12	25	10	107*
CCNS(=O)(=O)c1ccc2c(c1)NCC2	-3	4	-6	6	11	-4
Cc1c(Cl)c(C(F)F)nn1CC(=O)NC1C(=O)N2C(C(=O)O)=C(CSc3nnnn3C)CSC12 (stereo not drawn)	119*	0	x	x	x	-10
O=C(COc1ccccc1[N+](=O)[O-])N(Cc1cccc(Br)c1)C1CCS(=O)(=O)C1 (stereo not drawn)	-3	4	22	15	15	-1
CC(C)(C)c1ccc(C(=O)NNc2cc(N3CCOCC3)nc(N3CCOCC3)n2)cc1	-2	-1	9	3	3	19
CCc1noc(C)c1C(=O)OCC(=O)NC(=O)c1ccccc1	50*	-1	-3	11	-20	10
COc1ccc(CCC(=O)Nc2ccc(OC)c(S(=O)(=O)N3CCCCC3)c2)cc1	x	-3	6	2	-16	x
O=C(Nc1cccc(C(=O)N2CCN(c3ccccc3)CC2)c1)c1ccco1	4	-2	11	27	26	8
COc1ccc2cc(C(=O)C3CCCN(Cc4cccc(C)n4)C3)ccc2c1 (stereo not drawn)	79*	-5	-3	43	38	2
CCNC(=S)N(CCc1c(C)[nH]c2ccc(Cl)cc12)Cc1ccco1	-5	-1	22	36	28	12
CCC1(c2ccc(Cl)cc2)NC(=O)N(CC(=O)NCc2ccc(F)cc2)C1=O (stereo not drawn)	-11	4	-11	0	2	-2
COCCN1C(=O)C(=O)/C(=C(/O)c2ccc(S(=O)(=O)N3CCOCC3)cc2)C1c1cccc([N+](=O)[O-])c1 (stereo not drawn)	-7	0	6	-5	-6	11
Cc1cccc(CN2CCCC(C(=O)c3ccc4c5c(cccc35)CC4)C2)n1 (stereo not drawn)	65*	1	21	15	22	-4
CC[C@H](C)Cc1cn([C@@H](CCCCNC(=O)OC(C)(C)C)C(=O)NCCCCCCCCCCC(=O)N2CCN(C(=O)OC(C)(C)C)CC2)nn1	x	2	1	14	8	-5
CCN1CCc2c(sc(NC(=O)c3ccc(S(=O)(=O)N4CCCC4)cc3)c2C(=O)NC)C1	50*	-2	7	4	-5	7
SMILES	SKKanGAS inh	V-ATPase pHluor	TIM10 inh	tim23-1 inh	tim10-1 inh	PfHsp90 set2
C[C@@H]1CN(C(=O)c2nc3ccc(Cl)cn3c2CN2CCc3sccc3C2)C[C@H](C)O1	3	13*	14	28	16	7
CCOc1ccc(NS(=O)(=O)c2cc(NC(=O)c3ccc(C)cc3)ccc2Cl)cc1	60*	-2	8	10	9	-7
CC(/C=C1\SC(=S)N(CCC(=O)Nc2ccc(O)cc2)C1=O)=C\c1ccccc1	28	-1	9	12	14	-19
CS(=O)(=O)c1ccc(Cl)c(NC(=O)CSc2n[nH]c(-c3cccs3)n2)c1	x	-2	2	5	9	-10
Oc1ccc(N=Nc2ccc3c(c2)OCO3)c2ccccc12	88*	x	-17	16	-9	x
CCC(=O)Nc1nc2ccccc2n1Cc1ccc(C)cc1	94*	-2	16	15	23	-13
Clc1ccc(OCc2noc(-c3ccsc3)n2)c(Cl)c1	-4	1	21	22	15	-41
CCc1ccc([C@@H]2C[C@H]3[C@@H](CN2S(=O)(=O)c2ccc(C)cc2)C(=O)C[C@@H](c2cccc(Cl)c2)N3S(=O)(=O)c2ccc(C)cc2)cc1	x	2	x	x	x	x
Cc1c(OCc2ccccc2)c(=O)ccn1Cc1ccccc1	-3	1	3	8	7	14
O=C(OC1C2C=CC1C1C(=O)NC21)c1ccccc1 (stereo not drawn)	x	2	x	x	x	x
CCc1ccc(S(=O)(=O)/N=C2\C=C(NS(=O)(=O)c3ccccc3)C(=O)c3ccccc32)cc1	63*	0	18	35	34	11
CCCN(C(=O)COC(=O)CNC(=O)c1ccc2ccccc2c1)c1c(N)n(Cc2ccccc2)c(=O)[nH]c1=O	-3	-2	8	18	13	6
CCN(CC)CCNC(=O)c1ccc(NC(=O)/C=C/c2ccc3ccccc3n2)cc1	0	-3	7	13	13	-20
CCC(=O)N1N=C(c2c(O)n(C)c(=O)n(C)c2=O)CC1c1ccccc1 (stereo not drawn)	75*	-2	4	15	-11	-16
O=C(COC(=O)Cc1c(Cl)cccc1Cl)Nc1ccc(OC(F)(F)F)cc1	3	6	14	1	8	10
O=C(NC(CO)Cc1ccc([N+](=O)[O-])cc1)C(Cl)Cl (stereo not drawn)	97*	-4	8	8	-5	-15
COc1ccccc1C(NC(C)=O)c1cc(Cl)c2cccnc2c1O (stereo not drawn)	100*	-3	17	36	31	-19
CNc1nc(N)c([N+](=O)[O-])c(NC2CCCCC2)n1	5	1	-7	14	19	-57
COc1cc(NC(C)CCCN)c2nc(C)ccc2c1Oc1ccc(F)cc1 (stereo not drawn)	x	7	x	x	x	x
c1ccc(N(c2ccccc2)c2nc(N3CCCC3)nc(-n3ccnc3)n2)cc1	79*	-3	16	17	40	-18
CCCCCCCCCCCCCC(=O)NO	x	0	x	x	x	107*
CC(=NNC(=S)N1CCN(c2ccccn2)CC1)c1nccs1	x	-1	x	x	x	142*
CN(Cc1ccccn1)C(=O)C1CCC(=O)N(CCc2ccc(Cl)cc2)C1 (stereo not drawn)	4	-2	7	4	4	-16
O=C1/C(=C\c2cccc(O)c2O)SC(=S)N1Cc1ccccc1	93*	4	6	39	-50	108*
C(=N\N1CCOCC1)/c1nc(-c2ccccc2)n2ccccc12	1	-1	23	10	13	-10
